Screening results deposited in PubChem by National Center for Advancing Translational Sciences (NCATS).
An excerpt weighted towards active compounds, which were near 6.2% of everything screened.
Lassa entry inh = inhibitors of Lassa virus binding or cell entry; actives 1.2% (n = 300,000); Lassa virus pseudotype entry inhibition, cell reporter; AID 540256; Potency, µM (series often up to 37.9 µM), actives largely listed as inhibitors; calls by dose curve; tested in HEK293 cells; note: nearly all actives have a fitted effect of over 50% in size
FMDV antiviral = blocks foot and mouth disease virus. FMDV antiviral cell-based qHTS. Potency, µM (top dose mostly 57.9 µM), hits mostly inhibitors. actives 1.2% (n = 410,000). AID 1159524; calls by dose curve; tested in HEK293T cells; note: read-out not given here; nearly all actives have a fitted effect of over 45% in size
MARV entry inh = Marburg virus entry inhibition | Marburg virus pseudotyped entry inhibition, cell reporter | Potency, µM (doses to about 37.8 µM), most hits filed as inhibitors | actives 1.8% (n = 300,000); calls by dose curve; tested in HEK293 cells
HCMV antiviral = blocks human cytomegalovirus replication; HFF cells, HCMV-luciferase reporter, 72 h; hits give low values; activity change, negative = inhibition, % at 57.5 µM; actives 4.5% (n = 410,000); AID 1259415; in the data active = activity change below about -60%; inconclusive = no clear call, values can overlap the other calls; inactive = above about -39%
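Two compound doses tested in HFFs infected with HCMV-luciferase, MOI 1 PFU/cell, 72 h at 37C. Lysate luminescence read with OneGlo; data normalized against buffer-only and 10uM Salinomycin inhibitor controls.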
Numbers stand for hits; - = inactive; ? = inconclusive; . = no result shown; ! = not confirmed by another sample.

SMILES | Lassa entry inh | FMDV antiviral | MARV entry inh | HCMV antiviral
CC1Cc2ccccc2N1C(=O)CSc1nc2c(c(=O)n(C)c(=O)n2C)n1Cc1ccc(F)cc1 (stereo unspecified) | - | - | - | -106
O=C(Nc1ccc(Br)cc1)c1cccc(S(=O)(=O)Nc2cnc3ccccc3c2)c1 | ? | - | 2.82µM | -
CC(=O)c1ccc(N2CCN(C(=O)/C=C/c3ccc(S(=O)(=O)NCc4ccco4)cc3)CC2)cc1 | ? | ? | ? | -66
C[C@](N)(C(=O)O)c1ccc(-c2nn[nH]n2)cc1 | . | - | . | .
Cc1cccc(CS(=O)(=O)c2ncc(Cl)c(C(=O)Nc3nnc(C(C)C)s3)n2)c1 | ? | 8.91µM | ? | -99.9
CC(=O)N1CCN(c2ccc(Nc3nc(C)nc4c3oc3ccccc34)cc2)CC1 | - | 25µM | - | -
CCOC(=O)c1c(C)n(-c2ccccc2)c2ccc(OC(=O)c3ccccc3NC(=O)C(C)C)cc12 | - | 31.6µM | . | -
Cc1ccc(S(=O)(=O)Nc2ccccc2C(=O)Nc2nc(-c3ccc(F)cc3)cs2)cc1 | 3.3µM | - | 2.8µM | -103
COc1cc(C(=O)N/N=C/c2ccc(OC(=O)c3cccc(C)c3)cc2)ccc1O | - | 35µM | - | -
O=C(CCCN1C(=O)/C(=C/c2ccccc2Cl)SC1=S)NNC(=O)c1cccnc1 | . | ? | . | -
CN1/C(=N\O)c2cccc3cccc1c23 | - | - | - | -60.4
Brc1cccc(OCCN2CCOCC2)c1 | . | - | . | -
O=C(COc1cccc(NC(=O)c2cccc([N+](=O)[O-])c2)c1)c1ccc(Br)cc1 | 22µM | 20µM | ? | -73
O=S(=O)(c1ccccc1)N1CCN(C(=S)Nc2ccc(F)cc2)CC1 | - | - | - | -
Cc1ccc(NC(=S)Nc2ccccn2)c(C)c1 | ? | - | 4µM | -
COC(=O)c1cc(NC(=S)NCc2ccc(Cl)cc2)cc(C(=O)OC)c1 | - | ? | - | -76
CC(NC(=O)c1ccccc1)c1nnc(SCC(=O)Nc2nnc(C3CC3)s2)n1C (stereo unspecified) | - | - | - | -
c1nc(N2CCOCC2)c2[nH]cnc2n1 | - | - | - | -
CCn1c(=O)cc(SCC(=O)NCCCN2CCN(c3ccc(F)cc3)CC2)c2ccccc21 | - | ? | - | -
CNc1nc2c(c(=O)n(C)c(=O)n2C)n1CCCc1ccccc1 | ? | - | ? | ?
Cc1cc(Nc2cccc(F)c2)nc(N2CCOCC2)n1 | . | - | . | -
Cc1cccc(-n2ncc3c2CCCC3NC(=O)CN2CCCC2=O)c1C (stereo unspecified) | ? | - | ? | -
COc1ccc(N2CCN(Cc3nc(N)nc(Nc4ccccc4OC)n3)CC2)cc1 | ? | - | 18.3µM | -
COc1ccc(C(C)n2c(C)c3c(C)nnc(C)c3c2C)cc1 (stereo unspecified) | - | - | ? | -81!
Cc1cc(-c2nn(-c3ccccc3F)cc2CN2CCC(O)CC2)c(C)s1 | . | - | . | -
SMILES | Lassa entry inh | FMDV antiviral | MARV entry inh | HCMV antiviral
COc1cc2c3cc1Oc1c(OC)c(OC)cc4c1[C@H](Cc1ccc(cc1)Oc1cc(ccc1O)C[C@H]3N(C)CC2)N(C)CC4 | . | - | . | -
Cc1ccc(CN2[C@@H](CC3CCCCC3)COCCS2(=O)=O)cc1 | . | - | . | -70
COc1ccc(NC(=O)c2cccc(S(=O)(=O)Nc3ccc(Br)cc3)c2)cn1 | ? | - | ? | -90.4
Cc1cc(-c2ccccc2)nc2[n+]1CCN2C | - | . | - | -84
O=C(COC(=O)c1cc(S(=O)(=O)N2CCOCC2)ccc1Cl)Nc1ccc(Cl)cn1 | . | - | . | -
CN1CCN(c2ccc(Cl)cc2NC(=O)c2cc(=O)[nH]c3ccccc23)CC1 | . | - | . | -98
CCOC(=O)C1=C(COc2ccccc2)NC(=O)NC1c1ccc(Br)cc1 (stereo unspecified) | . | - | . | -
O=c1[nH]nc(Sc2ncnc3sccc23)n1CCc1ccccc1 | ? | ? | ? | -95
Cc1ccc2[nH]cc(C(c3ccccc3)c3ccc(C)s3)c2c1 (stereo unspecified) | ? | ? | ? | -100
CCC(C)(C)n1nnnc1C(c1cccc(C#N)c1)N1CCN(c2cc(C)ccc2C)CC1 (stereo unspecified) | ? | - | 2.91µM | -
Cc1cc(C(=O)CSc2nc3ccccc3[nH]2)c(C)n1Cc1ccco1 | 4µM | - | ? | -85
O=C(OCC(=O)N1CCCCCC1)c1ccc[nH]c1=O | . | - | . | -60
Fc1ccc(NC(=S)Nc2ccc3nccnc3c2)cc1 | . | - | . | -
COc1ccc(CCNC(=O)c2csc3c2CCCC3)cc1OC | - | - | ? | -
O=C(COc1ccc(Br)cc1Cl)NC1CCCCC1 | - | - | ? | ?
CCc1nc2c(OCc3ccc(Cl)cc3)cccn2c1N(C)C(=O)c1ccccc1F | . | - | . | -63
O=C(c1ccccc1)c1cc([N+](=O)[O-])ccc1N1CCOCC1 | - | - | ? | ?
Cc1ccc(C)c(N2CCN(C(=O)C3CCCCN3S(=O)(=O)c3ccc(F)cc3)CC2)c1 (stereo unspecified) | - | 32µM | 10µM! | -
Fc1ccc(C(OCCN2CCCC2)c2ccc(F)cc2)cc1 | - | - | ? | -
CC1=NNC(=O)/C1=C\c1cn(-c2ccccc2)nc1-c1ccc(F)cc1 | ? | 11µM | 8.9µM | .
CC1CCCN(S(=O)(=O)c2ccc3c(c2)c(=O)nc2ccc(Cl)cn23)C1 (stereo unspecified) | ? | - | - | -
O=C(Nc1ccc2ccccc2c1)C(c1ccccc1)C1CCCC1 (stereo unspecified) | 2.59µM | - | ? | ?
COC(=O)c1cccc(NC(=O)CSCc2ccccc2)c1 | . | - | . | -
COc1ccc(CN(CC(O)COc2cccc3[nH]cc(C)c23)C(C)(C)C)cc1 (stereo unspecified) | . | - | - | ?
Cc1c(C)n(Cc2ccccc2)c2ccc(C(=O)OCCCN(C)C)cc12 | ? | - | 10µM | -63
SMILES | Lassa entry inh | FMDV antiviral | MARV entry inh | HCMV antiviral
CC1CCCN(CC(O)CN2CCN(CC(O)CN3CCCC(C)C3)C(C)C2)C1 (stereo unspecified) | - | - | 1.1µM | -
Cc1ccc2cc(CCNC(=O)CC(C)C)c(=O)[nH]c2c1 | . | - | . | -67
Cc1ccc(-n2cccn2)c(CN2CCC(CO)(CCc3ccccc3)CC2)c1 | - | - | 8.9µM | -
COc1cnc(-c2ccccn2)nc1Sc1cccc(Cl)c1 | ? | - | ? | -64
Cc1cc2c(cc1C)NC(CC(=O)Nc1cccc(Cl)c1)C(=O)N2 (stereo unspecified) | - | - | . | -
O=[N+]([O-])c1cccc(Cl)c1N1CCOCC1 | - | - | - | -
O=C(c1ccc2c(c1)OCO2)N1CCN(c2ncccn2)CC1 | ? | - | - | -
COc1ccccc1C1CCN(c2cc(O)ccc2[N+](=O)[O-])CC1 | ? | ? | ? | -72
COc1ccc(C(=O)Nc2ccc(N3CCCCCC3)cc2)cc1S(=O)(=O)N1CCOCC1 | . | - | . | -86
COc1ccc(C(=O)Nn2c(SCC(=O)N3CCC(C)CC3)nc3ccccc3c2=O)cc1 | 8.2µM | 11µM | 1.6µM | -62
COc1ccc(S(=O)(=O)N(C)CC(=O)N2CCCCC2)cc1Cl | - | - | - | -
COc1ccc(NC(=S)N(CCCN2CCN(C)CC2)Cc2cccs2)cc1 | ? | - | ? | ?
CCn1ccnc1CN(C)Cc1cn[nH]c1-c1ccc(OC)c(F)c1 | - | - | - | -72
